Results on 95 compounds are retold here after PubChem BioAssay AID602292 (National Center for Advancing Translational Sciences (NCATS), 2012).

Among all 1,300 compounds or so, about 380 (29%) were called active. Not shown: some 37% with an inconclusive outcome. This is one part of the list. Values without a mark were called inactive. Calls follow the shape of the dose curve; as a rule, active = well fitted inhibition curve with a large enough effect; inconclusive = small, poorly fitted or top-dose-only effect; inactive = flat fitted curve, though single readings scatter.
% is scaled to controls: 0 for no effect and ±100 for the full control effect; potency is read from the fitted curve at half-maximal effect.

Thyrotropin receptor (Homo sapiens), sequence (P16473 whole entry, looked up): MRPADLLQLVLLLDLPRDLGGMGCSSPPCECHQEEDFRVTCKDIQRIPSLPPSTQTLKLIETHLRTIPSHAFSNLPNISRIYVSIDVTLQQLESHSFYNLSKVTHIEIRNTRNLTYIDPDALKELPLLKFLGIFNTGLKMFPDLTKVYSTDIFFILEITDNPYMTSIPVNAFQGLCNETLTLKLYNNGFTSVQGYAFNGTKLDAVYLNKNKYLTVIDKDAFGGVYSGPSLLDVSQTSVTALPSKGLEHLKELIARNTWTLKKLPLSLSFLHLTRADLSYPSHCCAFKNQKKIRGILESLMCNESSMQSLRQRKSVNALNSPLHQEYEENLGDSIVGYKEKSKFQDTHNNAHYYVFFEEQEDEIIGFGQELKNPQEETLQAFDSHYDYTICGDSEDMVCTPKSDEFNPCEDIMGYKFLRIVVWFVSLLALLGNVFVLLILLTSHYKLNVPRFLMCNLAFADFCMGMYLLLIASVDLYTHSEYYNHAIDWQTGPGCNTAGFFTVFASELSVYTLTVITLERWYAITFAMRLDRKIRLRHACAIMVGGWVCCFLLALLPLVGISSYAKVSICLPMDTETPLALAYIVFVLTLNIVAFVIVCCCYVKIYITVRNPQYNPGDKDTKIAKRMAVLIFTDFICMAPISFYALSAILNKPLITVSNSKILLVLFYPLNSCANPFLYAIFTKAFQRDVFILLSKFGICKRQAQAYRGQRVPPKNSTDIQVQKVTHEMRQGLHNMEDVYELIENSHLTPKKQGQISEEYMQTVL

This assay has as its target Thyrotropin receptor (Homo sapiens) (UniProt P16473). Put plainly: qHTS for antagonists of the Thyroid Stimulation Hormone Receptor: Hit Validation in Primary Screen. Also: nearly all actives have a fitted effect of over 80% in size.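 As to activity change, negative = inhibition: cAMP by competitive HTRF where cellular cAMP lowers the 665 nm FRET signal.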 To be noted: TSHR-expressing cells, cAMP antagonist mode; series mostly up to 58 µM; activity change, negative = inhibition: at the top concentration. The essentials:
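TSHR-expressing cells were pretreated with compound, then stimulated with TSH at EC80 (4nM final) for 2 hours at 37 deg C. Cellular cAMP measured by competitive HTRF (anti-cAMP cryptate, cAMP-d2) after 30 min at room temperature.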
With `COC(=O)CN(c1ccc(C)cc1)S(=O)(=O)c1ccc2c(c1)n(C)c(=O)c(=O)n2C`, the “activity change, negative = inhibition” value was -6.66%.

With `COc1ccc(S(=O)(=O)NCCc2cn3nc(C)c(C)nc3n2)cc1F`, the “activity change, negative = inhibition” value was -4.26%. Still for that read-out and setting: the value for `CC(C)c1cc(=O)n2[nH]c(SCc3ccccc3)nc2n1` was -0.807%.

For the compound `CC(=O)C1=C(O)C(=O)N(c2ccc(O)cc2)C1c1cccc(F)c1` (stereo not given), the “activity change, negative = inhibition” value is -6.31%. On to `COc1cccc(NC(=O)Nc2nc(-c3ccc(OC)c(OC)c3)cs2)c1`, for which the Potency was 15.1 µM (active). With `Cc1cccc(C)c1NC(=O)N1CCC(C(=O)c2ccc(F)cc2)CC1`, the “activity change, negative = inhibition” value was -1.04%. On the same count and under the same terms, for `COc1cccc(O)c1CN1CCC(C(=O)Nc2ccc(Oc3cccnc3)cc2)CC1` the value was -8.53%. Turning to `COc1cccc(/C=N/NC(=O)C(=O)N2CCCC2)c1O`, the “activity change, negative = inhibition” value is -6.14%. Regarding `Cc1ccc(NC(=O)CCc2nnc3ccc(NCc4ccco4)nn23)nc1`, the “activity change, negative = inhibition” value is -7.92%. On to `O=C(Nc1cc(Sc2nc3ccccc3s2)cc([N+](=O)[O-])c1)c1ccccc1F`, for which the “activity change, negative = inhibition” value is -6.57%. As for `CC1(C)CC(=O)c2c(nc3ccccc3c2N)C1`, the “activity change, negative = inhibition” value was -10.3%.

On to `O=C(/C=C/c1cccc(Cl)c1)c1ccc([N+](=O)[O-])o1`, for which the Potency is 26.9 µM (active).

On to `O=C(O)c1ccc(NC2=C(Cl)C(=O)c3ccccc3C2=O)cc1`, for which the Potency was 30.1 µM (active). The same measure, in the same setting: for `COc1cccc(CN(C)C(=O)CNC(=O)c2ccc(-c3ccccc3)cc2)c1OC` the value was 26.9 µM (active). As for `N#C/C(=N/Nc1ccc(OC(F)(F)F)cc1)C(N)=S`, the Potency was 6.01 µM (active).

`CC1=CCC2C(=O)N(c3ccc(C(=O)Nc4ccccc4Cl)cc3)C(=O)C2C1` (stereo not given): the “activity change, negative = inhibition” value was -3.11%. On to `CCC1CCCCN1S(=O)(=O)c1ccc(NC(=O)c2nc(S(C)(=O)=O)ncc2Cl)cc1` (stereo not given), for which the Potency is 9.53 µM (active). With `CN(C)c1ccc(/C=C/c2cc[n+](C)cc2)cc1`, the Potency was 37.9 µM (active). Consider `CS(=O)(=O)Cc1ccc(C(=O)Nc2cccc(-c3nc4ccccc4[nH]3)c2)cc1`, for which the “activity change, negative = inhibition” value was -7.95%.

For `CCCCc1c(C)nc2nc(SCc3ccc(Cl)cc3)[nH]n2c1=O`, the Potency was 21.3 µM (active). Regarding `O=c1[nH]c(C2CCN(S(=O)(=O)c3cccc(Cl)c3)CC2)nc2c1nnn2Cc1ccccc1`, the “activity change, negative = inhibition” value is -3.4%.

`CS(=O)(=O)c1ncc(Cl)c(C(=O)Nc2ccc3ccccc3c2)n1`: the Potency is 30.1 µM (active). Regarding `CS(=O)(=O)c1ccc(N2CCN(c3ccccn3)CC2)c([N+](=O)[O-])c1`, the “activity change, negative = inhibition” value is -8.56%. `CCN(c1ccccc1)S(=O)(=O)c1ccc(C(=O)N(CCCN(C)C)c2nc3cc4c(cc3s2)OCO4)cc1`: the “activity change, negative = inhibition” value was -7.09%. The same measure, in the same setting: the value for `Cc1ccc(CN2C(=O)c3ccccc3Sc3ccc(C(=O)NCCN4CCOCC4)cc32)cc1` was -8.21%.

`O=C(COc1ccc(Cl)cc1)NCc1nnc(SCC(=O)NC2CCCCC2)o1`: the “activity change, negative = inhibition” value is -2.3%.

`COc1ccc(CCNC(=O)c2ccc(-c3ccc([N+](=O)[O-])cc3Cl)o2)cc1OC`: the Potency was 23.9 µM (active). Consider `COc1ccc(N2CCN(C(=O)[C@H](C)NC(=O)c3ccccc3Cl)CC2)cc1`, for which the “activity change, negative = inhibition” value was -4.81%. With `O=[N+]([O-])c1ccc(NC(=S)NCc2ccc(F)cc2)cc1`, the Potency was 9.53 µM (active). For `CSc1ccccc1OCc1cc(C(=O)NC2CCc3ccccc32)no1` (stereo not given), the “activity change, negative = inhibition” value was -4.75%. Turning to `Cc1ccc(Sc2ncccc2NC(=O)c2ccccc2Cl)cc1`, the “activity change, negative = inhibition” value was -0.893%. Consider `Cc1ccc(C2(c3ccc(C)cc3)CC2C(=O)Nc2ccc([N+](=O)[O-])cc2O)cc1` (stereo not given), for which the Potency is 19 µM (active).

As to `CCCN1CCN(CCCNC(=O)Cn2nc(C)n3c(cc4cc(OC)ccc43)c2=O)CC1`, the “activity change, negative = inhibition” value is -1.9%.

For the compound `Cc1cccc(NC(=S)NCC(C)CSc2ccc(Cl)cc2)c1` (stereo not given), the Potency was 30.1 µM (active).

For `CCn1c(Cl)c(C=O)s/c1=N\S(=O)(=O)c1ccccc1`, the Potency was 21.3 µM (active). Turning to `CCOc1ccccc1NC(=O)C1(S(=O)(=O)c2ccc(Cl)cc2)CC1`, the “activity change, negative = inhibition” value is -5.39%. `CCSc1ccc(C(=O)Nc2ccc(Br)cn2)cc1[N+](=O)[O-]`: the “activity change, negative = inhibition” value was -1.87%. As to `Cc1sc(N/N=C/c2cccnc2)nc1-c1ccccc1`, the Potency was 23.9 µM (active). As to `Cn1cc(Cl)c(C(=O)N/N=C/c2ccc3c4c(cccc24)CC3)n1`, the “activity change, negative = inhibition” value is -4.26%. The same measure, in the same setting: the value for `Clc1ccc(C2Nc3cccc4cccc(c34)N2)cc1` was -8.7%. `Nc1ncc(Br)cc1S(=O)(=O)Nc1cc(C(F)(F)F)cc(C(F)(F)F)c1`: the Potency was 12 µM (active). With `O=C(/C=C/c1ccc(Cl)cc1Cl)NCCSCc1ccccc1`, the Potency was 21.3 µM (active).

For the compound `O=C(NCCc1ccc(Cl)cc1Cl)c1cc([N+](=O)[O-])c[nH]c1=O`, the Potency is 16.9 µM (active). As for `CCN(CC)S(=O)(=O)c1cccc(C(=O)Nc2nc3cc4c(cc3s2)OCCO4)c1`, the Potency was 21.3 µM (active). On the same count and under the same terms, the value for `CC(=O)c1c(O)cc(O)c(C(C)=O)c1O` was 30.1 µM (active). Take `COC(=O)c1cc(-c2c[nH]c3ccccc23)n[nH]1`: the “activity change, negative = inhibition” value is -11.6%. As to `CC(NC(=O)/C(C#N)=C/c1ccc([N+](=O)[O-])o1)c1ccccc1` (stereo not given), the Potency was 30.1 µM (active). As to `COC(=O)c1nc2n(n1)C(c1cccc(Cl)c1)C1=C(CCCC1=O)N2` (stereo not given), the “activity change, negative = inhibition” value was -1.3%. With `COc1cc(C(=O)N/N=C/c2cn(Cc3ccccc3)c3ccccc23)ccc1O`, the “activity change, negative = inhibition” value was -12%.

On to `COc1ccc(-c2c(C(F)(F)F)[nH]n3c(=O)cc(-c4ccccc4)nc23)cc1`, for which the Potency was 19 µM (active). On the same count and under the same terms, for `O=C(Nc1ccc(Cl)cc1)c1cc2c(cc1O)[nH]c1ccccc12` the value was 3.01 µM (active). On to `COc1ccc(NC(=O)/C(Cl)=C(/Cl)S(=O)Cc2ccc(Cl)cc2)cn1` (stereo not given), for which the Potency is 30.1 µM (active). For `O=C1OC(CC(=O)N(Cc2nnc(-c3ccc(Cl)cc3)o2)C2CC2)c2ccccc21` (stereo not given), the “activity change, negative = inhibition” value is -6.17%. With `CC(=O)N1c2ccc(S(=O)(=O)N3CCC(C(=O)NC(C)c4ccccc4)CC3)cc2CC1C` (stereo not given), the “activity change, negative = inhibition” value is -5.24%. With `CC(C)Cc1ccc(C(C)C(=O)Nc2nccs2)cc1` (stereo not given), the “activity change, negative = inhibition” value is -12.1%. With `O=C(NCc1cccc(Cl)c1)c1cc(COc2ccc3ncccc3c2)on1`, the Potency was 9.53 µM (active). Regarding `COc1ccc2[nH]c3c(NCCC4=CCCCC4)ncnc3c2c1`, the Potency was 4.78 µM (active). As to `CCCCCCSc1ccc(-c2nc3ccc(Cl)cn3c2NCCCC)cc1OC`, the “activity change, negative = inhibition” value was -8.61%. Regarding `COc1ccc(C(=O)c2ccccc2)c2c(O)ccc(C(=O)c3ccccc3)c12`, the Potency is 12 µM (active). On to `CCOC(=O)N1CCN(C(=O)CCc2ccccc2)CC1`, for which the “activity change, negative = inhibition” value was -3%. Still for that read-out and setting: for `COc1ccccc1CNS(=O)(=O)c1ccc(-n2cccn2)cc1` the value was -5.7%; for `Cc1onc(-c2c(Cl)cccc2Cl)c1C(=O)N1CCc2ccccc2C1`, -6.77%; for `CN(C)c1ccc(NC(=O)Oc2ccccc2)cc1`, -7.4%.

As to `CCOC(=O)Cc1csc(NC(=O)COc2ccc(N(C)S(=O)(=O)c3cccs3)cc2)n1`, the Potency is 23.9 µM (active). On to `CC1CC(=O)N(c2ccc(C(C)C)cc2)C(=O)C1`, for which the “activity change, negative = inhibition” value was -1.5%. In the case of `O=C(Nc1ccc(Cl)c(Cl)c1)c1cccc(S(=O)(=O)NCc2cccnc2)c1`, the Potency was 13.5 µM (active). Take `COc1ccc(-c2cc3c(=O)n(CC(=O)NCc4cccnc4)nc(C)n3n2)cc1`: the “activity change, negative = inhibition” value was -5.13%.

Regarding `Clc1ccccc1CN(Cc1ccccc1)c1ncnc2nc[nH]c12`, the Potency is 26.9 µM (active). Regarding `CC(=O)Oc1c(C)cc(Cl)cc1C(=O)Nc1ccc([N+](=O)[O-])cc1Cl`, the Potency was 0.478 µM (active). For the compound `Cc1[nH]n(C)c(=O)c1C(=O)c1c(-c2c(Cl)cccc2Cl)noc1C`, the “activity change, negative = inhibition” value was -5.39%. Still for that read-out and setting: the value for `COc1cc(C(=S)N2CCCC2)ccc1OCc1ccc(C)cc1` was -6.97%. Consider `COc1cccc(CNC(=O)CN2C(=O)CSc3ccc(S(=O)(=O)N4CCOCC4)cc32)c1`, for which the “activity change, negative = inhibition” value was -5.82%. For `O=C(Nc1ccc(S(=O)(=O)N2CCCCC2)cc1)c1ccc(CN2CCOCC2)cc1`, the Potency is 23.9 µM (active). Same read-out and setting: for `CCn1nc([N+](=O)[O-])c(C(C#N)c2nc3cc(C(F)(F)F)ccc3s2)c(Cl)c1=O` (stereo not given) the value was 2.69 µM (active).

Regarding `O=C(Nc1nc(-c2cccs2)c(-c2cccs2)s1)C1CCCC1`, the Potency was 19 µM (active). On the same count and under the same terms, the value for `Cc1ccc(F)cc1CNC(=O)c1cc(COc2ccc3ncccc3c2)on1` was 21.3 µM (active). With `CC(=O)Nc1ccc(S(=O)(=O)Nc2c(NC3CCCCC3)c3ccccc3oc2=O)cc1`, the “activity change, negative = inhibition” value was 0.576%. Regarding `Cc1ccc(S(=O)(=O)Nc2ccc(N=Nc3ccc(O)cc3)cc2)cc1`, the Potency is 30.1 µM (active). Regarding `Cc1ccc(-n2[nH]c(C)c(/C=N/Nc3ccc([N+](=O)[O-])cc3[N+](=O)[O-])c2=O)cc1`, the Potency was 6.75 µM (active). Consider `Cc1ccccc1NC(=O)CCc1c(C)nn(-c2ccc(N3CCOCC3)nn2)c1C`, for which the “activity change, negative = inhibition” value is -1.58%. `Cc1ccccc1C(=O)Nc1nnc(SCC(=O)NC2CC2)s1`: the “activity change, negative = inhibition” value is -11.8%. On the same count and under the same terms, for `CC1(C)CC(O)CC(C)(C)N1CC(O)COCc1ccccc1` (stereo not given) the value was -8.04%.

In the case of `Cc1ccc(NC(=O)c2ccccc2NS(=O)(=O)c2ccc(F)cc2)cc1S(=O)(=O)N1CCCCC1`, the Potency was 3.79 µM (active). Regarding `Cc1cc(OCc2cc(C(=O)NCc3csc(C(C)C)n3)no2)cc(C)c1Cl`, the “activity change, negative = inhibition” value was -20.8%.

As to `COc1cccc(CN(C)C(=O)c2ccc(OCC(=O)Nc3cccc(C(F)(F)F)c3)c(OC)c2)c1`, the Potency is 23.9 µM (active). On to `CCCn1c(=O)c2[nH]c(C3CCCC3)nc2n(CCC)c1=O`, for which the “activity change, negative = inhibition” value was -2.13%.

As to `CCOc1ccc(C2NC(=O)c3ccccc3O2)cc1OC` (stereo not given), the “activity change, negative = inhibition” value is -2.79%. The same measure, in the same setting: for `CC1CCCN(S(=O)(=O)c2csc(C(N)=O)c2)C1` (stereo not given) the value was -8.21%. `O=C1C=C(c2ccc(Cl)c(C(F)(F)F)c2)C[C@@H](c2ccc(Cl)cc2)C1`: the “activity change, negative = inhibition” value was -9.56%.

On to `CC(=O)N(C1=C(Cl)C(=O)c2ccccc2C1=O)C1CCCCC1`, for which the Potency was 30.1 µM (active). As to `Nc1nc2nc(-c3ccccc3)cc(C(F)(F)F)c2s1`, the “activity change, negative = inhibition” value is -6.22%. With `O=c1[nH]c(=S)[nH]c2c1CN(Cc1ccc(F)cc1)CC2`, the “activity change, negative = inhibition” value was -8.38%. As to `Cc1nc(SCC(=O)N2CCN(c3ccccc3)CC2)n[nH]1`, the “activity change, negative = inhibition” value is -6.86%. `CC(C)C(c1nnnn1Cc1ccco1)N1CCN(c2nc3ccccc3s2)CC1` (stereo not given): the Potency is 30.1 µM (active). Still for that read-out and setting: for `CCCn1nc([N+](=O)[O-])c(C(C#N)c2nc3ccccc3o2)c(Cl)c1=O` (stereo not given) the value was 6.01 µM (active).
